# Measurements from ChEMBL document CHEMBL3433997, “St. Jude Leishmania screening dataset” (2016).
# What was measured:
# Format in all cases: functional
# [1] = biological target: Solute carrier family 2, facilitated glucose transporter member 1 (Homo sapiens) (UniProt P11166); assay: ST_JUDE_LEISH: Cytotoxicity at 2uM final concentration against transgenic Leishmania Mexicana promastigotes LmGLUT1 that are glucose transport deficient and complemented with the human glucose transporter GLUT1. Activity is measured by DNA content using SYBR green in vitro
# [2] = biological target: Hexose transporter 1 (Plasmodium falciparum) (UniProt O97467); assay: ST_JUDE_LEISH: Cytotoxicity at 2uM final concentration against transgenic Leishmania Mexicana promastigotes LmPfHT that are glucose transport deficient and complemented with the Plasmodium falciparum hexose transporter. Activity is measured by DNA content using SYBR green in vitro
# [3] = biological target: Glucose transporter (Leishmania mexicana) (UniProt O61059); assay: ST_JUDE_LEISH: Cytotoxicity at 2uM final concentration against transgenic Leishmania Mexicana promastigotes LmGT2 that are glucose transport deficient and complemented with the L. Mexicana glucose transporter 2. Activity is measured by DNA content using SYBR green in vitro
# Sequence of Solute carrier family 2, facilitated glucose transporter member 1 (Homo sapiens) (P11166 whole entry): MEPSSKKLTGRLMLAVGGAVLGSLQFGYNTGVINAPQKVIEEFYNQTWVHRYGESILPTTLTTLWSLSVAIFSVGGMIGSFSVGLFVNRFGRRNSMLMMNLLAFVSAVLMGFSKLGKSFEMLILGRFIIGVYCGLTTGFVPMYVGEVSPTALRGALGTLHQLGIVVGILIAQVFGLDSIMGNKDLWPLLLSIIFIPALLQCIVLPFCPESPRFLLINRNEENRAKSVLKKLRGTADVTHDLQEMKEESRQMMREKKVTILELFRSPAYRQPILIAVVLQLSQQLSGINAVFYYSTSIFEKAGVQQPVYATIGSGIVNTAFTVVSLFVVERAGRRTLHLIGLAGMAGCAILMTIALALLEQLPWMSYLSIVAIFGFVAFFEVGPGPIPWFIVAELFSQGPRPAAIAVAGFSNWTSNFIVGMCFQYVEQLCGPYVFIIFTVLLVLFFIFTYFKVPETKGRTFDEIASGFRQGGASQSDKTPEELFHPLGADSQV
SMILES,inhibition [1] [%],inhibition [2] [%],inhibition [3] [%]
Cc1cc(N/N=C/c2cccc([N+](=O)[O-])c2)c2cc(F)ccc2n1,2.55,1.82,0.14
COc1ccc(C2C(C(=O)Nc3ccc4c(c3)OCO4)c3cc(OC)c(OC)cc3C(=O)N2C)cc1 (centres undefined),2.12,1.73,0.53
CCCCc1cc(NCc2ccncc2)nc(Nc2cccc(OC)c2)n1,21.4,10.9,3.45
Clc1cccc(CNc2nc(NCCc3c[nH]cn3)nc(NC3CCCCC3)n2)c1,3.76,3.97,2.21
Oc1ccc(-c2cncc(NCc3ccc(F)c(F)c3)c2)cc1,7.16,7.41,7.98
CCCC1N=C(N)N=C(N)N1c1ccc(CC)cc1 (centres undefined),1.98,0.44,1.72
CCCCCCCNCCNc1cc(C)nc2ccccc12,2.03,7.41,2.79
Cc1cccc2nc(-c3ccc(-c4cccc(CN5CCC(C(N)=O)CC5)c4)cc3)[nH]c12,0.21,-0.52,-1.72
CC1(C)N=C(N)N=C(N)N1c1cc(Cl)c(Cl)c(Cl)c1,1.4,0.23,2.36
CCCN1CCN(CCCCNc2c3ccccc3nc3ccccc23)CC1,51.5,73.8,27.7
COc1ccc2ncc(F)c(NC(=O)C3CCC(NCc4cc5c(F)cccc5[nH]4)CC3)c2n1 (centres undefined),77.5,80.8,77.4
CC(C)(CNC(=O)[C@H]1CCCN1)c1nc(-c2ccc(Cl)c(O)c2)c(-c2ccncc2)[nH]1,8.17,8.03,8.28
Cc1cccc2nc(-c3ccc(-c4ccc(CNCC(C)C)cc4)cc3)[nH]c12,15.3,13.6,8.18
CCNc1c2ccc(Cl)cc2nc2ccc(OC)cc12,2.46,4.37,1.15
NS(=O)(=O)Cc1cccc(-c2ccnc3ccc(-c4cccc(S(N)(=O)=O)c4)cc23)c1,3.2,0.84,1.72
NC1CCCN(Cc2ccc(-c3ccc(-c4nc5ccccc5[nH]4)s3)cc2)C1 (centres undefined),8.95,5.92,9.09
COc1ccc2nc(-c3ccccc3)cc(NCCCNc3cc(-c4ccccc4)nc4ccc(OC)cc34)c2c1,3.06,2.6,0.67
Cc1ccccc1C1CCN(C2CCC(NC(=O)c3csc(-c4cccc(Cl)c4)n3)CC2)CC1 (centres undefined),9.21,12,8.46
Cc1cc2ncn(-c3nccc(NCc4ccc(F)c(C)c4)n3)c2cc1C,4,4.86,2.52
CNC(=O)Cc1ccc(C(=O)Nc2cccc(-c3csc(-c4nc5ccccc5[nH]4)c3)c2)cc1,-2.64,-0.06,1.68
O=C(Cn1c(CCc2cccc(F)c2F)nc(=O)c2ccccc21)N(CCN1CCCC1)Cc1ccc(-c2ccc(C(F)(F)F)cc2)cc1,0.45,0.38,-4.3
CC(C)N1CCC(N(Cc2ccc(-c3ccc(C(F)(F)F)cc3)cc2)C(=O)Cn2c(SCc3cccc(F)c3F)cc(=O)c3ccccc32)CC1,-0.18,1.73,0.55
CN(C)Cc1ccc(-c2ccc(NC(=O)c3ccc4c(=O)n(Cc5ccccc5)cnc4c3)cc2)cc1,95.2,94,63.3
CC(CN(C)C)C(=O)Nc1cccc(-c2ccc(-c3nc4cc(F)ccc4[nH]3)s2)c1 (centres undefined),3.85,2.55,4.47
COc1ccc2nccc(N3CCC(SCCNS(=O)(=O)c4ccc5c(c4)OCCO5)C3)c2n1 (centres undefined),5.04,3.57,-0.04

SMILES,inhibition [1] [%],inhibition [2] [%],inhibition [3] [%]
Cc1cccc(C)c1OC(=O)C(C)C(O)C1(Sc2ccccc2)CCN(C)CC1 (centres undefined),5.2,3.78,3.85
Cc1nc2c(-n3cc(Cn4ccnc4)c4ccccc43)ncnc2n1-c1ccc(Cl)cc1Cl,0.32,0.41,-1
O=C(Nc1cccc(-c2ccc(CN3CCCC3)cc2)c1)c1ccc(F)cc1,-0.73,0.3,0.64
CC(C)(C)CCOC(=O)N1CCc2c(cc(O)c(O)c2Cl)C(c2ccc(O)cc2)C1 (centres undefined),-1.94,0.65,14
COc1ccc2nccc([C@@H](O)CN3CCC(NCCOc4cc(F)cc(F)c4)CC3)c2c1,9.84,19.3,4.32
CN(C1CCC(NC(=O)/C=C/c2ccccc2)CC1)C1CC2(CCN(C(=O)OC(C)(C)C)CC2)c2ccccc21 (centres undefined),9.97,5.58,6.01
N=C(N)c1cccc(-c2cc(-c3cccc(C(=N)N)c3)on2)c1,0.92,2.23,-0.32
COc1ccc2c(NN=Cc3ccncc3)ccnc2c1,-0.81,-0.51,-0.6
CC(C)N1CCN(C(CN2CCN(CCCOc3ccc4ccccc4c3)CC2)c2ccc(F)cc2)CC1 (centres undefined),1.8,1.79,-0.76
CCN1CCN(c2cc(C)c3cc(NC(=O)c4cccc([N+](=O)[O-])c4)ccc3n2)CC1,-0.98,0.44,-1.42
O=C(Nc1cccc(-c2nn3ncccc3c2-c2ccnc(Nc3cccc(C(F)(F)F)c3)n2)c1)c1c(F)cccc1F,2.16,3.08,-0.92
CCCC1N=C(N)N=C(N)N1c1ccc(Cl)cc1 (centres undefined),2,2.02,2.31
CN(C)CCCNC(=O)c1ccccc1Sc1ccccc1C#N,0.79,1.43,1.54
CC(C)CN1CCCN(Cc2cccc(NC(=O)c3ccc(Cl)c(Cl)c3)c2)CC1,10.4,10.2,4.5
N#Cc1ccc(N2CCN(Cc3cccc(-c4ccc(-c5nc6cc(C(F)(F)F)ccc6[nH]5)cc4)c3)CC2)nc1,4.01,6.49,0.17
N=c1cc(C=Cc2ccc(O)cc2)[nH]c2ccccc12,2.26,4.1,3.12
COc1ccc(C2CC(c3cccs3)=NN2C(=O)c2ccco2)cc1OC (centres undefined),5.38,4.8,4.31
CC(C)Oc1cc(-c2ccc(S(C)(=O)=O)cc2)nc(N(Cc2cccc(F)c2F)Cc2cccc(F)c2F)n1,-1.85,0.65,-2.49
Cc1noc(C)c1-c1cccc(CNCc2cccc(-c3cccc(-c4nc5cc(C(F)(F)F)ccc5[nH]4)c3)c2)c1,0.14,1.85,0.61
COc1cc(NC(=O)/C=C/c2cc(F)cc(F)c2F)cc(OCCN2CCCCC2)c1,5.16,3.35,4.25
C=CCC(C(=O)Nc1ccnc2ccc(OC)cc12)C1CCN(CCCCCCC)CC1 (centres undefined),1.74,1.29,0.87
CCc1ccc(NC(=O)c2ccc(CN3CCCN(Cc4cccc(O)c4)CC3)cc2)cc1,-0.63,-1.78,2.57
NC1CCN(Cc2cccc(-c3cccc(-c4nc5ccccc5[nH]4)c3)c2)C1 (centres undefined),2.17,3.31,1.15
CC(=O)Nc1ccc(COc2ccc(Nc3ccnc4cc(-c5ccccn5)ccc34)cc2)cc1,3.41,1.28,1.17
CCCC1N=C(N)N=C(N)N1c1ccc(C)c(C)c1 (centres undefined),-0.66,-2.19,-2.79

SMILES,inhibition [1] [%],inhibition [2] [%],inhibition [3] [%]
CN1CCCC1CCCOC(=O)c1ccc(N)cc1 (centres undefined),3.24,3.07,2.42
COc1ccc(CC2(c3ccc(F)cc3)N=C(N)N(CCCc3ccc4c(c3)OCO4)C2=O)cc1 (centres undefined),4,5.58,5.39
CS(=O)(=O)CCNCc1cccc(-c2ccc3c(Nc4ccc(Oc5ccccc5)cc4)ccnc3c2)c1,0.35,-0.06,1.33
Cc1nn(C2CCS(=O)(=O)C2)c(C)c1C1Nc2ccccc2C(=O)N1Cc1ccc2c(c1)OCO2 (centres undefined),-0.66,-0.19,-1.17
Cc1cccc2nc(-c3ccc(-c4ccc(C(=O)NCCN5CCCC5)cc4)s3)[nH]c12,1.13,0.54,-0.1
COc1ccc2nc(N)nc(C)c2c1,4.18,2.86,2.78
Cc1cnc(Nc2cccnc2)nc1Nc1ccccc1C(=O)NC(C)C,1.01,1.12,2.25
O=C(NCCCCN1CCC(c2c[nH]c3ccccc23)CC1)c1sc(-c2ccc(C(F)(F)F)cc2)nc1CO,7.38,8.88,5.81
CCCc1cc(C)ccc1OCCCON1C(NC(=O)OCC)=NC(NC(=O)OCC)=NC1(C)C,-0.11,1.76,-0.57
NC1CCN(Cc2ccc(-c3ccc(-c4nc5cc(F)ccc5[nH]4)s3)cc2)C1 (centres undefined),0.37,4.62,5.81
CC(C)Cn1cc(C2CCN(CCN3CCC(CNC(=O)c4ccc(NC(=O)c5cc(Cl)cc(Cl)c5)cc4)CC3)CC2)c2ccccc21,1.27,4.22,1.97
CCCc1cc(Cc2cnc(N)nc2N)cc(CCC)c1OCCCCC(=O)OC,3.01,0.4,0.33
CCOc1ccc(C(C)NC(=O)C2COc3ccccc3O2)cc1OCC (centres undefined),2.23,1.59,2.93
O=C(c1cc(-c2ccccc2O)on1)N1CCN(C(c2ccccc2)c2ccccc2)CC1,-0.36,-0.36,0.34
Cc1cc(=NN=Cc2ccccc2F)c2cc(F)ccc2[nH]1,1.79,3.14,0.82
O=C(NCCCNc1ccnc2cc(Cl)ccc12)c1ccccc1F,4.12,3.35,4.23
CCCNC(=O)C1Cc2c([nH]c3ccc(Br)cc23)C2(CCN(CCc3ccccc3)CC2)N1 (centres undefined),-1.4,0.12,1.33
CC(C)(c1ccccc1)c1ccc(O)c(CN2CCOCC2)c1,-0.49,-1.3,-0.41
Cc1cc(Nc2ccc(C)c(Cl)c2)n2nc(C(F)(F)F)nc2n1,6.65,2.47,1.18
N#Cc1cccc(NC(=O)Nc2cccc(-c3cccc(-c4nc5cc(F)ccc5[nH]4)c3)c2)c1,9.7,7.87,8.96
CC1(C)N=C(N)N=C(N)N1c1ccc(Oc2ccc(Cl)cc2)c(Cl)c1,0.34,-1.08,2.05
CC(C)N1CCN(c2ccc(OCCCCN3CCN(c4cccc(Cl)c4Cl)CC3)cc2Cl)CC1,-1.28,0.44,-2.3
COc1ccc(C2C(C(=O)Nc3ccc(C)c(F)c3)c3cc(OC)c(OC)cc3C(=O)N2C)cc1 (centres undefined),2.11,3.41,3.34
